Assay outcomes as filed in PubChem BioAssay.
SENP6 inh: SENP6 protease inhibition; Q9GZR1; Recombinant SENP6 catalytic domain, aminoluciferin luminescence; inhibition, % at 10 µM; actives 1.8% (n = 330,000); AID 2599;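 active means inhibition above about 50% at the single tested dose, limit read from the data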
EBI2 antag: EBI2 (human) antagonism. P32249. EBI2 beta-arrestin recruitment, luminescence, 7a,25-OHC stimulated. inhibition, % at 5 µM. actives 0.81% (n = 360,000). AID 651636; in the data active means inhibition above about 38%;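 further: enzyme fragment complementation signal reports receptor beta-arrestin coupling in cells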
SENP8 block-1: blocks human SENP8 cleavage of Nedd8 substrate; Q96LD8; recombinant SENP8, Nedd8 substrate fluorescence; inhibition, % at 20 µM; actives 0.64% (n = 360,000); AID 602440; in the data active means inhibition mostly above about 40%, no sharp cut-off; inactive means mostly below about 27%
SENP8 block-2: SENP8 protease inhibition. inhibition, % at 10 µM. purified SENP8, Z-RLRGG-aminoluciferin cleavage, luminescence. actives 1.2% (n = 330,000); in the data active means inhibition above about 50%
SENP7 inh: blocks the human protease SENP7; inhibition, % at 5 µM; AID 434973; recombinant SENP7, Z-RLRGG-aminoluciferin luminescence, 40 min; actives 1.5% (n = 330,000);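 active means inhibition above about 50% at the single test dose, limit read from the data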
AHR act: activates the human aryl hydrocarbon receptor | AID 2796 | AHR-responsive luciferase reporter cells, luminescence | actives 2.5% (n = 320,000) | P35869 | activation, % at 5 µM; in the data active means activation above about 47%
Target sequence (P35869 whole entry, looked up): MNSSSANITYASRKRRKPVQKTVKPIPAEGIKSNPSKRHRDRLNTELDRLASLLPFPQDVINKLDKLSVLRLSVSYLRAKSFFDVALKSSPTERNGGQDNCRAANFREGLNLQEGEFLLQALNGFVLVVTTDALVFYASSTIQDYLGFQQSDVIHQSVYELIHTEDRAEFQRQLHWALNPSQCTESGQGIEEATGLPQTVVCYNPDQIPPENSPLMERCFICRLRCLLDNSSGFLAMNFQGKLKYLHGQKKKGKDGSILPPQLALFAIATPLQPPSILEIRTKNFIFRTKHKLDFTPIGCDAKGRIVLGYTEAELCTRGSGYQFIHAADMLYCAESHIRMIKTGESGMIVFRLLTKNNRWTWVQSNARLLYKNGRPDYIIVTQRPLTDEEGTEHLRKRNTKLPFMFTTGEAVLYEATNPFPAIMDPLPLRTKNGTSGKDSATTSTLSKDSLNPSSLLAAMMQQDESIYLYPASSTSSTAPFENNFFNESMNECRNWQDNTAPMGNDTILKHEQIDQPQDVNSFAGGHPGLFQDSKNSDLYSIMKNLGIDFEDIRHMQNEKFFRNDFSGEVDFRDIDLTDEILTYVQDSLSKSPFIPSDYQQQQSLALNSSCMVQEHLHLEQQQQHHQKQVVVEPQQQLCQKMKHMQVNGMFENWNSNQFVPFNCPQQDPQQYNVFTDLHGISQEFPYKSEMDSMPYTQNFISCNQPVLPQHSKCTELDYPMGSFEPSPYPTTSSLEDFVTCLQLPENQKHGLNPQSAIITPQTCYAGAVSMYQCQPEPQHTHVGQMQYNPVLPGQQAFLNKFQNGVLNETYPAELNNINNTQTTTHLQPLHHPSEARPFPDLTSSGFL
AHR act cf: confirmation of human aryl hydrocarbon receptor activators | shares compounds with AHR act | human cells, AHR-responsive luciferase reporter, luminescence | activation, % at 9 µM | actives 87% (n = 2,300); in the data active means activation above about 49%;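 further: HepG2 hepatoma cells carrying a DRE-driven firefly luciferase reporter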
PXR act counter: activates human PXR in AHR activator counter-screen. shares compounds with AHR act. cell-based PXR reporter, luciferase luminescence. activation, % at 11.6 µM. actives 88% (n = 2,300). AID 434939; in the data active means activation above about 11%;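 further: human hepatoma DPX-2 cells expressing full-length human PXR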
A number is an active result. An excerpt weighted towards active compounds, which were near 5% of everything screened.

For COc1ccc(-c2nc3ccc([N+](=O)[O-])cc3[nH]2)cc1 the results were EBI2 antag inactive, SENP8 block-1 inactive and AHR act inactive.
O=C(Nc1ccccc1C(=O)N/N=C/c1ccco1)c1ccc(F)cc1 was read as SENP6 inh inactive, EBI2 antag inactive, SENP8 block-1 inactive, SENP8 block-2 inactive, SENP7 inh inactive, AHR act 200.4, AHR act cf 111.4 and PXR act counter 12.3.
For Cn1c(C(=O)N2CCC(C(N)=O)CC2)cc2cc(Cl)ccc21 the results were SENP6 inh inactive, EBI2 antag inactive, SENP8 block-1 inactive, SENP8 block-2 inactive, SENP7 inh inactive, AHR act 101 and AHR act cf 116.
For O=C(Nc1ccc(Br)cc1)c1ccc(Br)c(S(=O)(=O)Nc2cccnc2)c1 the results were SENP6 inh inactive, EBI2 antag inactive, SENP8 block-1 inactive, SENP8 block-2 inactive, SENP7 inh inactive, AHR act 97.5, AHR act cf 55.9 and PXR act counter inactive.
C=CCc1ccc(OCCCCOc2ccc(C(=O)O)cc2)c(OC)c1 was read as SENP6 inh inactive, EBI2 antag inactive, SENP8 block-1 inactive, SENP8 block-2 inactive, SENP7 inh inactive and AHR act inactive.
For CC(=O)NS(=O)(=O)c1ccc(N=c2ssc3c2-c2ccc(C)cc2NC3(C)C)cc1 the results were SENP6 inh inactive, EBI2 antag inactive, SENP8 block-1 inactive, SENP8 block-2 inactive, SENP7 inh inactive and AHR act inactive.
CC(=O)N1CCc2c(sc(NC(=O)C3CC3)c2-c2nc3ccccc3s2)C1 was read as SENP6 inh 68, EBI2 antag inactive, SENP8 block-1 inactive, SENP8 block-2 inactive, SENP7 inh inactive, AHR act 106, AHR act cf 100 and PXR act counter 28.
For COc1cc2c(c(NC(C)=O)c1)N(C(C)=O)CCC2 the results were EBI2 antag inactive and SENP8 block-1 inactive.
For CCOC(=O)CCCCCC(=O)Nc1ccc2c(c1)C(=O)N([C@H](C)CO)C[C@@H](C)[C@@H](CN(C)C(=O)CCC(F)(F)F)OCCCC[C@H](C)O2 the results were EBI2 antag inactive and SENP8 block-1 inactive.
`CC(C)C[C@H]1CN([C@@H](Cc2ccccc2)CN2CCC[C@H]2CN2C(=O)C(=O)NC[C@@H]2Cc2ccccc2)C(=O)C(=O)N1CCc1ccccc1` gave EBI2 antag inactive and SENP8 block-1 inactive.
For CCOc1ccc(/C=C/C(=O)c2c(O)cc(C)oc2=O)cc1 the results were SENP6 inh inactive, EBI2 antag inactive, SENP8 block-1 inactive, SENP8 block-2 inactive, SENP7 inh inactive, AHR act 83, AHR act cf inactive and PXR act counter 16.
CC(C)=CC1C(C(=O)Nc2ccc(S(=O)(=O)N3CCOCC3)cc2)C1(C)C (stereo unspecified) was read as SENP6 inh inactive, EBI2 antag inactive, SENP8 block-1 inactive, SENP8 block-2 inactive, SENP7 inh inactive and AHR act inactive.
Cc1ccc(Nc2nc(N)c([N+](=O)[O-])c(N3CCOCC3)n2)cc1 was read as SENP6 inh inactive, EBI2 antag inactive, SENP8 block-1 inactive, SENP8 block-2 inactive, SENP7 inh inactive, AHR act 81, AHR act cf 77 and PXR act counter 22.
For O=[N+]([O-])c1ccc(CSC2=NCCN2)cc1 the results were SENP6 inh inactive, EBI2 antag inactive, SENP8 block-1 inactive, SENP8 block-2 inactive, SENP7 inh inactive and AHR act inactive.
Screening c1ccc2c(c1)CC1(CCCC1)N=C2N1CCOCC1 returned SENP6 inh inactive, EBI2 antag inactive, SENP8 block-1 inactive, SENP8 block-2 inactive, SENP7 inh inactive and AHR act inactive.
For O=C(c1ccc2ccccc2n1)N1CCN(c2ccccc2O)CC1 the results were SENP6 inh inactive, EBI2 antag inactive, SENP8 block-1 inactive, SENP8 block-2 inactive, SENP7 inh inactive, AHR act 92, AHR act cf 107 and PXR act counter 40.
COc1ccc(/C=N/Nc2cc(C)nc3ccccc23)cc1 was read as SENP6 inh inactive, EBI2 antag inactive, SENP8 block-1 inactive, SENP8 block-2 inactive, SENP7 inh inactive, AHR act 120 and AHR act cf 50.
Screening CC(=O)n1c2ccccc2c2c1c1ccccc1n2C returned SENP6 inh inactive, EBI2 antag inactive, SENP8 block-1 inactive, SENP8 block-2 inactive, SENP7 inh inactive, AHR act 108.8, AHR act cf 112.8 and PXR act counter 21.8.
